A short description of experiment [1]: ATG_CRE_CIS: Attagene CIS-FACTORIAL HepG2 Assay for human cAMP Responsive Element (CRE) binding protein 3 (AID 2282926). The note with it: HepG2 CRE cis-reporter, Attagene multiplexed mRNA; actives raise or lower the signal. In short, it runs like this:
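Cells carrying cis-regulated reporter constructs respond through their own endogenous factors. After 24 h treatment, RNA is reverse-transcribed, amplified, labelled and sized by capillary electrophoresis; up- and down-regulation are both scored against vehicle.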

For experiment [2], the target named is CCAAT/enhancer-binding protein beta (Homo sapiens) (UniProt P17676). Put plainly: ATG_C_EBP_CIS: Attagene CIS-FACTORIAL HepG2 Assay for human CCAAT/Enhancer Binding Protein (C/EBP) beta (AID 2282927). To be noted: HepG2 Attagene cis-factorial transcription factor reporter; actives raise or lower the signal. Summed up:
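HepG2, transient MRTU transfection, 24 h treatment. RT-PCR plus CE fluorescence; DMSO negative control, bidirectional fit.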

Experiment [3] in a line: ATG_CMV_CIS: Attagene CIS-FACTORIAL HepG2 Assay for human CMV (Internal Marker) (AID 2282928).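 Note: endpoint acts as a background internal control marker rather than a target.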 To be noted: HepG2 CMV promoter reporter, transcription factor profiling; actives raise or lower the signal. In short, it runs like this: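 Fluorescence intensity of RT-PCR-derived reporter fragments, resolved by capillary electrophoresis, gives the signal. HepG2 liver cells bearing transfected cis-element reporters were treated 24 h; activity in either direction was fit relative to DMSO-treated controls.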

Experiment [4] is described as follows: ATG_DR4_LXR_CIS: Attagene CIS-FACTORIAL HepG2 Assay for human Liver X Receptor (LXR), DR4 submotif (AID 2282929). The note with it: HepG2 Attagene DR4 cis-reporter, mRNA transcription; actives raise or lower the signal. In short, it runs like this: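 Readout: reporter transcript fluorescence after RT-PCR and capillary electrophoresis, fitted bidirectionally against DMSO controls. Human HepG2 liver cells carried transiently transfected multiplexed reporter constructs; endogenous transcription factor activity measured 24 h post-dosing.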

The target of experiment [5] is Aryl hydrocarbon receptor (Homo sapiens) (UniProt P35869). Kind of experiment: ATG_Ahr_CIS: Attagene CIS-FACTORIAL HepG2 Assay for human Aryl Hydrocarbon Receptor (Ahr) (AID 2282930). To be noted: HepG2 AhR cis-factorial reporter transcription; actives raise or lower the signal. Summed up:
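Endogenous factor activity is tracked through cis-promoter reporter units transfected into HepG2 cells. Transcript levels at 24 h are read by fluorescent RT-PCR and capillary electrophoresis, with activity in either direction scored relative to DMSO.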

A short description of experiment [6]: ATG_AP_1_CIS: Attagene CIS-FACTORIAL HepG2 Assay for human Activator Protein 1 (AP-1) (AID 2282931). To be noted: HepG2 Attagene cis-factorial AP-1 reporter mRNA; actives raise or lower the signal. In short, it runs like this: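 Reporter transcripts were measured 24 h after dosing by RT-PCR and capillary electrophoresis of fluorescent fragments. Cells: HepG2 carrying transfected cis-regulated reporter constructs reading endogenous factor activity. Gain or loss fitted against DMSO.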

The nature of experiment [7]: ATG_AP_2_CIS: Attagene CIS-FACTORIAL HepG2 Assay for human Activator Protein 2 (AP-2) (AID 2282932). The note with it: HepG2 AP-2 cis-reporter, Attagene transcription factor profiling; actives raise or lower the signal. In short, it runs like this: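 Liver-derived HepG2 line, cis-reporter system measuring endogenous factors; 24 h dosing; reporter mRNA detected by fluorescent RT-PCR and capillary electrophoresis.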

Experiment [8] is described as follows: ATG_BRE_CIS: Attagene CIS-FACTORIAL HepG2 Assay for human Bone Morphogenetic Protein (BMP) Response Element (BRE) (AID 2282933). To be noted: HepG2 BMP response element reporter, Attagene transcription factor profiling; actives raise or lower the signal. In short, it runs like this: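 After a 24 h chemical treatment, transiently transfected HepG2 cells were lysed for RNA; reporter transcripts were quantified by fluorescent RT-PCR and capillary electrophoresis, normalised to DMSO.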

The target of experiment [9] is Retinoic acid receptor alpha (Homo sapiens) (UniProt P10276). Put plainly: ATG_DR5_RAR_CIS: Attagene CIS-FACTORIAL HepG2 Assay for human Retinoic Acid Receptor Alpha (RARE), DR5 submotif (AID 2282934).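 For AC50: reporter responds to endogenous RAR alpha beta and gamma in HepG2 not RARA alone.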 The note with it: HepG2 Attagene cis-factorial RARE DR5 reporter, mRNA; actives raise or lower the signal. Summed up: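 After 24 h of chemical exposure, transiently transfected HepG2 cells were lysed for total RNA; the DR5-regulated reporter transcript was quantified via RT-PCR and capillary electrophoresis, with activity fitted bidirectionally against DMSO.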

The target in experiment [10] is Transcription factor E2F1 (Homo sapiens) (UniProt Q01094). Kind of experiment: ATG_E2F_CIS: Attagene CIS-FACTORIAL HepG2 Assay for human E2F Transcription Factor 1 (AID 2282935). To be noted: HepG2 Attagene cis-reporter, E2F reporter RNA transcripts; actives raise or lower the signal. Summed up:
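Liver-derived HepG2 cells expressing transfected promoter-driven reporter units received test chemical for 24 hours. Signal gains or losses were fitted bidirectionally against DMSO.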

Consider 18 molecules from PubChem BioAssay (EPA / NIEHS).

Broadly, the AC50 is the midpoint of the concentration-response curve, whichever way the signal moves.

The source made the active and inactive calls. Rule for the calls: active = hit-call score of the fitted dose curve at least 0.9, where 1 is the maximum; inactive = score below 0.9.

Sequence of Retinoic acid receptor alpha (Homo sapiens) (P10276 whole entry, looked up): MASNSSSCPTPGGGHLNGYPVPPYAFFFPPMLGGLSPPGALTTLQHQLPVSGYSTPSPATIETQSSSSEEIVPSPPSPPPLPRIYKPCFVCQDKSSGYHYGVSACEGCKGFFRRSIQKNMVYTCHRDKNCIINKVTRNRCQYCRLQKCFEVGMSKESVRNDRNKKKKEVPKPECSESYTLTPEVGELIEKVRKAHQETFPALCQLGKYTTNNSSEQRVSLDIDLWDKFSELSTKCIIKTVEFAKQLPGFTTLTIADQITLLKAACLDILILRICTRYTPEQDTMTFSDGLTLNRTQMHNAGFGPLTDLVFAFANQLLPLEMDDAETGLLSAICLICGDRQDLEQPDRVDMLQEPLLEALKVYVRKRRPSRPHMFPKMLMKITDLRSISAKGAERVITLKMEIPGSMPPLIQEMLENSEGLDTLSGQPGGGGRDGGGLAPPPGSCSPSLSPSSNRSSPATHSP
Sequence of Aryl hydrocarbon receptor (Homo sapiens) (P35869 whole entry, looked up): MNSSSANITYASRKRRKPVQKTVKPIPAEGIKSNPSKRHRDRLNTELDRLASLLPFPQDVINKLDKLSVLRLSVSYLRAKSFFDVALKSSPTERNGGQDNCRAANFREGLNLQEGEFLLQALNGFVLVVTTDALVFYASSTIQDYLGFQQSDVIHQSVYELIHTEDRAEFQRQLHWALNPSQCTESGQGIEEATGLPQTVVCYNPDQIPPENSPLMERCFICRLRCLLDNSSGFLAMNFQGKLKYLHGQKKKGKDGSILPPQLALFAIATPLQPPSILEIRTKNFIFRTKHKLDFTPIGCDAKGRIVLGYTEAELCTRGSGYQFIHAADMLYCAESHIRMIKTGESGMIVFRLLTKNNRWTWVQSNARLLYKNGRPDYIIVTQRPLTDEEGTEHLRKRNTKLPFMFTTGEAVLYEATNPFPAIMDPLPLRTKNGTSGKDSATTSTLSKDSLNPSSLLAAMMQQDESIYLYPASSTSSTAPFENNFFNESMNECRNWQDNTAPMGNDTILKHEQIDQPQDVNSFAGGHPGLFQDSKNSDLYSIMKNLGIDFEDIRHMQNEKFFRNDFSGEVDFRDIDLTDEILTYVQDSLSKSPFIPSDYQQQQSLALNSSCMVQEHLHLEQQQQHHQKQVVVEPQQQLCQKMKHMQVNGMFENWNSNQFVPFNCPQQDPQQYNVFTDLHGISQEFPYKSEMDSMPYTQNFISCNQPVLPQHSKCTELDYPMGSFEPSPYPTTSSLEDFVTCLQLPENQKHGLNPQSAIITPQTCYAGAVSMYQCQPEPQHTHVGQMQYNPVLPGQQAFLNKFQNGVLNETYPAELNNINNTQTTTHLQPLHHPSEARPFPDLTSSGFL
Sequence of CCAAT/enhancer-binding protein beta (Homo sapiens) (P17676 whole entry, looked up): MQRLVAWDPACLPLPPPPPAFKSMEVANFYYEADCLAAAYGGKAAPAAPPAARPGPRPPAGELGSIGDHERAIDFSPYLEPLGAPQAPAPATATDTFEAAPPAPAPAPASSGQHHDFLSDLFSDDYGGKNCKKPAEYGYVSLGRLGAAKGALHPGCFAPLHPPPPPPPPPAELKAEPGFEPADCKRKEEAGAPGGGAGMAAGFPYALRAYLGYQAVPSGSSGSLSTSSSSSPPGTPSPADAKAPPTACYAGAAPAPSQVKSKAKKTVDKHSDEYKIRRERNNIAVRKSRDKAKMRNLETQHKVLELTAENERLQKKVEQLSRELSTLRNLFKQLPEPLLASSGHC
Sequence of Transcription factor E2F1 (Homo sapiens) (Q01094 whole entry, looked up): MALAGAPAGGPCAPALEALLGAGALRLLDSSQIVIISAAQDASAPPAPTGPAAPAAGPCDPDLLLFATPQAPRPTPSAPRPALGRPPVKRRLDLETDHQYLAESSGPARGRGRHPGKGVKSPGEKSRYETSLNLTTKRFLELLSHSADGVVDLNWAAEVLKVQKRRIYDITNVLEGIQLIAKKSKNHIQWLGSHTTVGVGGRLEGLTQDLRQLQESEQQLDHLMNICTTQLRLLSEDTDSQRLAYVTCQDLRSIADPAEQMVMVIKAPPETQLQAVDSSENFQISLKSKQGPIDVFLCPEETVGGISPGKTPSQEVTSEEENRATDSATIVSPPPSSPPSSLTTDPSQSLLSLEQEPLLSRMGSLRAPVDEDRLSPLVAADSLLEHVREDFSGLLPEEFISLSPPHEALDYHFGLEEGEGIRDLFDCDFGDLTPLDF

In the case of `O=C(O)c1cc(Oc2ccc(C(F)(F)F)cc2Cl)ccc1[N+](=O)[O-]`, the result in [1], in experiment [2], in experiment [3], in experiment [4], in experiment [5] and in [6] was inactive. The result in experiment [7], in experiment [8], in experiment [9] and in experiment [10] was inactive.
As to `O=c1ccc(=O)[nH][nH]1`, the molecule was called inactive in experiment [1], in [2], in [3], in experiment [4], in [5] and in experiment [6]. Also, the call in experiment [7], in experiment [8] and in experiment [10] was inactive.
Regarding `C=C(C)[C@H]1Cc2c(ccc3c2O[C@@H]2COc4cc(OC)c(OC)cc4[C@@H]2C3=O)O1`, the AC50 in experiment [1] was 0.0337 µM (active); in [2], 0.0249 µM (active); in experiment [3], 0.0033 µM (active); in [6], 0.0044 µM (active); in experiment [8], 0.0104 µM (active); in experiment [9] it was 0.0229 µM (active). Further, the result in [4], in experiment [5], in experiment [7] and in experiment [10] was inactive.
As to `C[Si](Cn1cncn1)(c1ccc(F)cc1)c1ccc(F)cc1`, the molecule was classed as inactive in [1], in [2], in experiment [3], in [5], in experiment [7] and in experiment [10]. Besides, the AC50 in experiment [4] is 48.7 µM (active); in [6] it was 50 µM (active); in [8], 39.1 µM (active).
`CCOP(=O)(OCC)Oc1cc(C)nc(C(C)C)n1`: the result in [1], in [2], in experiment [3], in [4], in experiment [5] and in experiment [6] was inactive. Further, the call in experiment [7], in experiment [8] and in [10] was inactive.
`CCNc1nc(Cl)nc(NC(C)(C)C#N)n1`: the molecule was classed as inactive in experiment [1], in [2], in experiment [3], in experiment [4], in experiment [5] and in experiment [6]. Moreover, the molecule was called inactive in [7], in [8] and in [10].
On to `Cc1cc(C2CC2)nc(Nc2ccccc2)n1`, for which the AC50 in experiment [1] was 18 µM (active); in experiment [3], 13.1 µM (active); in experiment [6], 32.2 µM (active); in [8], 33.5 µM (active); in [9], 12.3 µM (active). In addition, the result in experiment [2], in experiment [4], in experiment [7] and in experiment [10] was inactive.
In the case of `CNC(=O)ON=C(C)SC`, the result in experiment [1], in [2], in experiment [3], in [4], in experiment [5] and in [6] was inactive. Besides, the call in experiment [7], in experiment [8] and in experiment [10] was inactive.
Consider `CCC(CC)Nc1c([N+](=O)[O-])cc(C)c(C)c1[N+](=O)[O-]`, for which the molecule was classed as inactive in experiment [1], in experiment [2], in [3], in experiment [5], in experiment [6] and in experiment [7]. Besides, the result in [8] and in experiment [10] was inactive. The AC50 in experiment [4] is 37.9 µM (active).
Consider `CCCSP(=O)(OCC)Oc1ccc(Br)cc1Cl` (stereo unspecified), for which the AC50 was 2.33 µM (active) in experiment [1], 1.81 µM (active) in experiment [2] and 3.92 µM (active) in [3]. In addition, the result in experiment [4], in [5], in experiment [6], in experiment [7], in [8] and in [9] was inactive. In experiment [10], the molecule was called inactive.
For the molecule `CSc1nnc(C(C)(C)C)c(=O)n1N`, the molecule was classed as inactive in experiment [1], in experiment [2], in experiment [3], in [4], in experiment [6] and in [7]. Further, the outcome in experiment [8], in experiment [9] and in experiment [10] was inactive.
Regarding `CNC(=O)ON=C(SC)C(=O)N(C)C`, the results for the AC50 in experiment [1] and in [6] were 17.4 µM (active) and 50 µM (active), respectively. The outcome in [2], in experiment [3], in [4], in experiment [5], in experiment [7] and in [8] was inactive. Moreover, the molecule was classed as inactive in experiment [9] and in [10].
In the case of `COP(=O)(OC)OC(Br)C(Cl)(Cl)Br` (stereo unspecified), the outcome in [1], in experiment [2], in experiment [3], in experiment [4], in experiment [5] and in experiment [6] was inactive. The molecule was called inactive in [7], in [8], in experiment [9] and in experiment [10].
In the case of `Nc1nc(N)nc(NC2CC2)n1`, the result in [1], in experiment [2], in experiment [3], in experiment [4], in [5] and in experiment [6] was inactive. Also, the result in experiment [7], in [8], in experiment [9] and in experiment [10] was inactive.
With `COc1ccc(C(=CC(=O)N2CCOCC2)c2ccc(Cl)cc2)cc1OC`, the AC50 was 10.9 µM (active) in experiment [1], 5.02 µM (active) in experiment [2], 2.48 µM (active) in experiment [3] and 11.9 µM (active) in experiment [8]. In addition, the molecule was classed as inactive in experiment [4], in [5], in [6], in experiment [7], in experiment [9] and in experiment [10].
In the case of `CC1(C(=O)Nc2ccc(O)c(Cl)c2Cl)CCCCC1`, the AC50 in experiment [1] was 10 µM (active); in [6], 30 µM (active); in experiment [8], 39.3 µM (active). Also, the result in [2], in experiment [3], in [4], in [5], in [7] and in experiment [10] was inactive.
In the case of `COP(=O)(OC)C(O)C(Cl)(Cl)Cl` (stereo unspecified), the AC50 in experiment [1] was 32 µM (active); in experiment [2], 50 µM (active); in experiment [3] it was 22.1 µM (active); in experiment [6], 35.2 µM (active); in experiment [8] it was 30.1 µM (active). In addition, the call in experiment [4], in [5], in [7], in [9] and in [10] was inactive.
Consider `CC(COc1ccc(Oc2ccccc2)cc1)Oc1ccccn1` (stereo unspecified), for which the result in experiment [1], in experiment [3], in experiment [4], in experiment [5], in [7] and in experiment [8] was inactive. In addition, the result in [9] and in [10] was inactive. Also, the AC50 in [2] was 13.4 µM (active); in experiment [6], 19.1 µM (active).
